Only some compounds are listed: those with a hit (about 12% of all), similar ones and a draw of the others.
Arbovirus anti = antivirals against arbovirus infection, primary screen, cell-based, full library, 10K replicate subset; arbovirus infection cell-based antiviral screen; inhibition, % at 10 µM; actives 0.37% (n = 200,000); AID 1251, 2008; in the data active means inhibition above about 30%
CHOP inh = inhibitors of CHOP promoter induction, primary screen, cell-based, unfolded protein response, luciferase reporter. inhibition, % at 10 µM. CHO-K1 CHOP-promoter luciferase, tunicamycin-induced, 15-18 h. AID 2732, 2010. actives 3.8% (n = 220,000);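 active means compounds that reduced the stress-induced luciferase reporter signal by more than about 70% of percent inhibition, limit read from the data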;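 further: 0% = tunicamycin plus vehicle and 100% = wells without tunicamycin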
WT yeast gro inh = growth inhibition of WT strain, primary screen, mitochondrial fusion inhibitor project, WT and mutant strains, chemical genetic. mitochondrial fusion phenotypic screen. inhibition, % at 10 µM. actives 2.1% (n = 190,000). AID 1362, 2008; in the data active means inhibition above about 58%; tested in S. cerevisiae
Lmaj promast = Leishmania major promastigote growth inhibition, primary screen | inhibition, % at 10 µM | Leishmania major promastigotes, resazurin fluorescence viability | actives 9% (n = 200,000) | AID 1063, 2008; in the data active means inhibition above about 50%;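 further: promastigotes grown with compound for 44 hours at 28 °C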
Numbers without * were called inactive; nt = no result shown.

SMILES	Arbovirus anti	CHOP inh	WT yeast gro inh	Lmaj promast
Cc1ccccc1OCC(=O)NCC(=O)N/N=C/c1cccc([N+](=O)[O-])c1	-11	-8	6	4
CC(C)C(C)(C#N)NC(=O)CSc1nc(C2CCCCC2)n(-c2ccccc2)n1 (centres undefined)	-12	38	-1	80*
O=C(COc1ccc(Cl)cc1Cl)NCCCCc1ccccc1	-4	85*	76*	-6
Cc1cc(Nc2ccccc2)n(-c2ccccc2)n1	-3	30	24	7
Cc1[nH][nH]c(=O)c1C(c1ccc(-c2ccc(F)cc2)o1)c1c(C)[nH][nH]c1=O	-11	-68	21	99*
CCN1CCN(CC(=O)Nc2sc3c(c2C#N)CCC(C)C3)CC1 (centres undefined)	-21	8	38	100*
Cc1ccc(C)n1-c1ccc(NC(=O)c2ccccc2)cc1	-8	45	-1	58*
Cc1ccc(Cl)cc1N1CCN(Cc2nc3ccsc3c(=O)[nH]2)CC1	-19	35	4	24
CCC(OC(=O)c1cc2sccc2n1C)C(=O)NCc1ccco1 (centres undefined)	0	37	75*	-3
C=CCNC(=O)c1ccc(CNS(=O)(=O)c2ccc(NC(C)=O)cc2)cc1	2	-10	2	-1
Cc1ccc(-c2cc3nc(C)cc(C)n3n2)cc1	-4	5	-15	-5
COc1ccc(-c2nc(N)nc(C)c2Oc2ccccc2Br)c(O)c1	-47	95*	83*	30
Cc1ccc(CN2CCN(Cc3cccn3-c3nccs3)CC2CCO)cc1 (centres undefined)	7	7	-9	-4
Cc1c(NC(=O)c2ccc(-c3ccccc3)cc2)cccc1C(=O)O	nt	17	nt	nt
CC(C)S(=O)(=O)C1=NSC2=NC(=O)/C(=C\c3ccc(-c4ccccc4)o3)C(=N)N21	33*	-1	17	40
COc1ccc(C2CC(c3ccccc3OC(C)=O)=NN2C(C)=O)cc1 (centres undefined)	nt	-1	nt	nt
Cc1nc2ccccn2c1C(=O)/C=C/c1cccc([N+](=O)[O-])c1	3	-137	2	98*
O=S(=O)(c1ccc(F)c(F)c1)N1CCN(Cc2ccc3c(c2)OCO3)CC1	-4	29	-6	78*
CCOCCCNC(=O)/C(C#N)=C/c1ccc(C(=O)OC)cc1	1	0	-2	58*
O=C(COc1ccccc1Cl)Nc1ccc(Cl)cn1	0	60	4	-14
Cc1ccccc1C(=O)NNC(=O)CCc1ccccc1	4	2	-4	-1
COc1ccc(-c2c[n+]3c4n2CCCCC4=C(c2ccc(Br)cc2)C3)cc1	-23	56	-7	100*
CC(C)c1nnc(NC(=O)c2cccc(NC(=O)C(F)(F)F)c2)s1	5	7	8	-6
CCc1ccc(OCC(=O)NC(=S)Nc2ccc(F)cc2)c(Br)c1	4	51	-3	-4
CC(C)COC(=O)NC1c2ccccc2Oc2ccccc21	nt	8	nt	nt
SMILES	Arbovirus anti	CHOP inh	WT yeast gro inh	Lmaj promast
COCCCn1c(SCC(=O)NC2CCCCC2)nnc1-c1ccncc1	5	0	-31	1
Oc1c(C(c2ccc(Cl)cc2)N2CCCC2)cc(Cl)c2cccnc12 (centres undefined)	-33	4	64	96*
CCCn1c(SC(C(=O)Nc2cccc(OC)c2)c2ccccc2)nc2ccccc2c1=O (centres undefined)	-5	21	8	4
Cc1cc(NC(=O)CCCN2C(=O)/C(=C\c3cccs3)SC2=S)no1	4	70*	-4	-8
COc1ccccc1C(=O)N1CCN(C2CCN(Cc3ccccc3)CC2)CC1	3	4	-10	91*
Nc1c2c(nc3ccn(Cc4ccccc4)c(=O)c13)CCC2	-15	nt	13	89*
CCCCC(=O)Nc1ccc2c(c1)nc(CCN1CCN(C)CC1)n2C	nt	1	nt	nt
COc1cccc(NC(=O)COC(=O)CC(NC(N)=O)c2ccc(Cl)cc2)c1 (centres undefined)	nt	8	nt	nt
Brc1c(C[n+]2ccccc2)nc2ccccn12	nt	-10	nt	nt
Cc1nnc(SCC(=O)c2ccccc2)n1Cc1ccccc1	1	4	-9	-5
CC1CCc2c(C(=O)NCCN3CCOCC3)csc2C1 (centres undefined)	5	14	0	17
CN(C)C(CNC(=O)c1cccc(OC(F)F)c1)c1ccco1 (centres undefined)	6	10	-1	59*
Cc1cccc(N2CCN(c3ccc(N4C(=O)CCCC4=O)cc3[N+](=O)[O-])CC2C)c1 (centres undefined)	15	14	12	50*
CN(C)S(=O)(=O)c1ccc(N2CCCC2)c(C(=O)N2CCN(c3ccc([N+](=O)[O-])cc3)CC2)c1	7	-8	-11	26
Cc1[nH]n(C(N)=S)c(=O)c1N=Nc1ccc(S(=O)(=O)N2CCCCCC2)cc1	-3	49	68*	14
O=C(c1ccc(Cn2ccc([N+](=O)[O-])n2)cc1)N1CCN(Cc2ccccc2)CC1	nt	18	nt	nt
O=C(c1cc(C2CC2)nc2ccc(Br)cc12)N1N=C(C(F)F)CC1(O)C(F)F (centres undefined)	-35	67	74*	13
COc1ccc(-n2c(N)c(C(=O)Nc3c(C)n(C)n(-c4ccccc4)c3=O)c3nc4ccccc4nc32)cc1	nt	52	nt	nt
COc1ccc2c(c1)CCc1c(C(=O)N3CC4(C)CC3CC(C)(C)C4)noc1-2 (centres undefined)	-20	13	73*	30
O=C1[C@H]2[C@@H](C(=O)N1c1cc(Cl)cc(Cl)c1)[C@]1(C(=O)Nc3ccccc31)N1CCC[C@@H]21	11	33	-4	0
Fc1ccc(CSc2nsc(SCc3ccc(F)cc3)n2)cc1	4	-30	31	-8
COc1ccc(/C=N/NC(=O)c2nc(-c3ccccc3)n(-c3ccccc3)n2)c(O)c1	-20	56	-15	99*
CCOC(=O)c1c(C)[nH]c(C(=O)C(C)OC(=O)c2cccc(OCc3c(C)noc3C)c2)c1C (centres undefined)	-13	80*	11	38
CC1CCC(C(C)C)C(OC(=O)Cn2c(-c3ccc(Cl)cc3)[n+](C)c3ccccc32)C1 (centres undefined)	nt	25	nt	nt
CCCCn1c(C)cc(C)c(S(=O)(=O)c2ccccc2C)c1=O	6	94*	39	97*
SMILES	Arbovirus anti	CHOP inh	WT yeast gro inh	Lmaj promast
COc1ccccc1NC(=O)c1csc2c1CCCC2	12	-17	-6	0
COc1cc(NC(=O)c2ccco2)c(OC)cc1NC(=O)CCC(=O)Nc1cc(C)ccc1C	-6	11	-28	4
C=CCN(c1ccccc1OC)S(=O)(=O)c1cccc(C(=O)OCC(=O)c2c[nH]c3ccccc23)c1	-3	73*	5	97*
Cc1cc(C)n(/N=C/c2ccc(C(C)C)cc2)c(=O)c1C#N	-5	32	-5	12
Cc1nn(CCC#N)c(N)c1C1(O)C(=O)Nc2c(Cl)cc(Cl)cc21 (centres undefined)	nt	4	nt	nt
C=CCOc1c(Br)cc(CNn2nnnc2N)cc1OC	2	47	-3	101*

Source: PubChem BioAssay (several laboratories)
